This is part of a sample that, as a whole, favours compounds with a hit. Of some 79,000 tested, about 15% had one in any assay. Values without a mark were called inactive. Calls of active or inactive are those of the source. No stated cut-off is given here; in the data, active means growth inhibition above about 70%; inactive means the rest.
Assays:
[1] = NCI Yeast Anticancer Drug Screen. Data for the rad50 strain (AID 155);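 further: 0% = growth of vehicle-only cultures of the same strain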; conditions: S. cerevisiae rad50 strain growth inhibition, stronger effect = higher value
Procedure, shortened: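 Cells are treated with compound, grown, and their growth is then scored against vehicle-only cultures of the same repair-deficient yeast strain.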

[2] = NCI Yeast Anticancer Drug Screen. Data for the mec2-1 strain (AID 157); conditions: S. cerevisiae mec2-1 strain, stronger effect = higher value
Procedure, shortened: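 Using mec2-1 yeast: add compound, measure growth, express inhibition versus vehicle-treated cultures.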

[3] = NCI Yeast Anticancer Drug Screen. Data for the sgs1 mgt1 strain (AID 161);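 further: 0% = growth of cultures given vehicle only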; conditions: S. cerevisiae sgs1 mgt1 strain, stronger effect = higher value
Procedure, shortened: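 Growth of a repair-deficient yeast mutant was monitored after compound treatment and expressed as inhibition relative to vehicle-treated cultures.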

[4] = NCI Yeast Anticancer Drug Screen. Data for the cln2 rad14 strain (AID 165);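 further: 0% = growth equal to vehicle treated cultures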; conditions: S. cerevisiae cln2 rad14 strain, stronger effect = higher value
Procedure, shortened: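 Yeast strain cln2 rad14, bearing defects in cell cycle control and DNA repair, serves as the test system; values reflect growth inhibition compared with vehicle.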

[5] = NCI Yeast Anticancer Drug Screen. Data for the bub3 strain (AID 167); conditions: S. cerevisiae bub3 mutant strain, stronger effect = higher value
Procedure, shortened: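 Part of a panel of yeast mutants defective in DNA damage repair or cell cycle regulation. Each strain is grown with compound, and inhibition is calculated relative to solvent-treated cultures.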

[6] = NCI Yeast Anticancer Drug Screen. Data for the mlh1 rad18 strain (AID 175); conditions: S. cerevisiae mlh1 rad18 strain growth inhibition, stronger effect = higher value
Procedure, shortened: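 Steps: expose repair-defective yeast to compound; measure growth; express inhibition against vehicle-treated controls.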

[7] = at 5.0 µM (retest, dose inferred, filed as 0.5)
[8] = at 50.0 µM (retest, dose inferred, filed as 5.0)

SMILES | growth inhibition [1, 7] | growth inhibition [1, 8] | growth inhibition ([1]; at 50.0 µM) | growth inhibition [2, 7] | growth inhibition [2, 8] | growth inhibition ([2]; at 50.0 µM) | growth inhibition [3, 7] | growth inhibition [3, 8] | growth inhibition ([3]; at 50.0 µM) | growth inhibition [4, 7] | growth inhibition [4, 8] | growth inhibition ([4]; at 50.0 µM) | growth inhibition [5, 7] | growth inhibition [5, 8] | growth inhibition ([5]; at 50.0 µM) | growth inhibition [6, 7] | growth inhibition [6, 8] | growth inhibition ([6]; at 50.0 µM)
COc1cc(/C=C/c2ccc(OC)c(O)c2)cc(OC)c1 | 0% | 96% (active) | 98.3% (active) | -4% | 98% (active) | 99.2% (active) | 5% | 98% (active) | 98.9% (active) | -14% | 97% (active) | 98.2% (active) | -4% | 98% (active) | 98.2% (active) | -3% | 97% (active) | 98.9% (active)
CC(=O)NNc1ccccc1 | 6% | 44% | 62.5% | 2% | 52% | 66.2% | 9% | 53% | 68.3% | 2% | 65% | 40% | 7% | 89% (active) | 87% (active) | 14% | 84% (active) | 90.7% (active)
Cc1cc2c(cc1O)C(C)(C)CCC2(C)C | 8% | 70% (active) | -6.9% | -1% | 77% (active) | 97.2% (active) | 1% | 78% (active) | 47.9% | 9% | 90% (active) | 52.8% | 0% | 83% (active) | 96.8% (active) | -2% | 62% | 97.3% (active)
O=c1c2ccccc2[nH]c(=S)n1-c1cccc(C(F)(F)F)c1 | 65% | 69% | 72.2% (active) | 49% | 59% | 76.3% (active) | 55% | 59% | 77% (active) | 52% | 48% | 61.7% | 71% (active) | 77% (active) | 77.7% (active) | 79% (active) | 81% (active) | 69.2%
S=C=NCCc1ccccc1 | -12% | 21% | 72% (active) | -13% | 18% | 48.4% | -5% | -8% | 42.5% | 2% | 8% | 28.1% | 5% | 20% | 43.8% | -20% | 15% | 61.6%
C[C@]12CC[C@H](O)C[C@@H]1CC[C@@H]1[C@@H]2CC[C@]2(C)C(=O)/C(=C/O)C[C@@H]12 | -1% | 80% (active) | 54.5% | -1% | 68% | 97.1% (active) | -1% | 67% | 87% (active) | -15% | 30% | 96.5% (active) | -4% | 84% (active) | 95.7% (active) | 0% | 61% | 96.5% (active)
Oc1c(Cl)c(Cl)c(O)c(Cl)c1Cl | 65% | 97% (active) | 99.2% (active) | 35% | 99% (active) | 99.3% (active) | 37% | 99% (active) | 99.1% (active) | -2% | 80% (active) | 95.7% (active) | 64% | 97% (active) | 99.1% (active) | 47% | 98% (active) | 98.8% (active)
CCSc1nc(=[N+]2CCCC2)ss1 | 33% | 99% (active) | 98.5% (active) | 25% | 100% (active) | 97.5% (active) | 36% | 99% (active) | 98.8% (active) | 29% | 100% (active) | 81.7% (active) | 17% | 100% (active) | 89.3% (active) | 44% | 99% (active) | 97% (active)
Cc1cc(C)c(C[N+](C)(C)C)c(C)c1C | 82% (active) | 98% (active) | 98.5% (active) | 57% | 99% (active) | 99.7% (active) | 86% (active) | 98% (active) | 99.7% (active) | 75% (active) | 98% (active) | 98.7% (active) | 78% (active) | 98% (active) | 99.4% (active) | 88% (active) | 96% (active) | 98.9% (active)
CN(C)CC1(N)C(=O)NC(=O)NC1=O | 3% | 10% | 75.7% (active) | 4% | 11% | 78% (active) | 4% | 8% | 47.3% | -1% | -1% | 43.6% | 0% | 8% | 95.2% (active) | -1% | 10% | 46.2%
O=C1CC2CCCC(C1)N2Cc1ccccc1 | 2% | 26% | 71.5% (active) | 4% | 28% | -6.1% | 15% | 47% | 62.5% | -69% | 47% | 37.5% | -2% | 25% | 34.9% | 7% | 24% | 51.7%
CCC[CH2][Sn]1([CH2]CCC)[O]C(=O)c2cccnc2[S]1 | 40% | 95% (active) | 78.4% (active) | 38% | 97% (active) | 78.3% (active) | 55% | 97% (active) | 77% (active) | 31% | 94% (active) | 62.5% | 44% | 97% (active) | 83.5% (active) | 51% | 97% (active) | 79.8% (active)
CC1=C/C(=C2/N=C(N(C)C)SS2)C(C)=N1 | 11% | 78% (active) | 13.2% | 1% | 48% | -0.9% | 31% | 88% (active) | 8.85% | 9% | 48% | 15.4% | 23% | 66% | 43.9% | 5% | 71% (active) | 16.7%
CS(=N)(=O)CCC(N)C(=O)O (configuration not stated) | -162% | -152% | 11.4% | -50% | -48% | 9.8% | -65% | -45% | -3.9% | -69% | -61% | 18.7% | -73% | -78% | 2.1% | -153% | -114% | 14.6%
O=C(O)c1cccc2cccc(C(=O)O)c12.[Hg] | 99% (active) | 99% (active) | 99.4% (active) | 100% (active) | 100% (active) | 99.5% (active) | 100% (active) | 99% (active) | 99.7% (active) | 99% (active) | 99% (active) | 98.5% (active) | 99% (active) | 99% (active) | 99.2% (active) | 99% (active) | 99% (active) | 99.6% (active)
CC(C)c1cc([N+](=O)[O-])cc([N+](=O)[O-])c1O | 9% | 88% (active) | 82.4% (active) | -20% | 90% (active) | 62.1% | 1% | 87% (active) | 86.1% (active) | 8% | 82% (active) | 58% | -4% | 85% (active) | 55.5% | 6% | 90% (active) | 80.7% (active)
C[CH2][Sn]([CH2]C)[O][Sn]([Cl])([CH2]C)[CH2]C | 51% | 96% (active) | 87.9% (active) | 35% | 97% (active) | 88.3% (active) | 37% | 97% (active) | 87.5% (active) | 19% | 91% (active) | 84% (active) | 39% | 96% (active) | 83.3% (active) | 75% (active) | 97% (active) | 86.7% (active)
Nc1ccc(Br)cc1C(=O)c1ccccc1 | 12% | 95% (active) | 99% (active) | 11% | 97% (active) | 99% (active) | 32% | 98% (active) | 99.2% (active) | 12% | 95% (active) | 92.5% (active) | 6% | 96% (active) | 94% (active) | 14% | 95% (active) | 99.2% (active)
O=C(O)c1cc(Cc2ccc(O)c(C(=O)O)c2)ccc1O (tested in a mixture with another compound) | 92% (active) | 32% | 42.6% | 76% (active) | 4% | 26.7% | 40% | 48% | 85% (active) | 31% | 41% | 14.1% | 33% | 36% | 72.7% (active) | 87% (active) | 36% | 74.4% (active)

— PubChem BioAssay (NCI)
